Screens as filed in PubChem BioAssay.
Compounds with a hit are over-represented: about 3.6% of the library has one in this group of screens.
APOBEC3A inh – APOBEC3A ssDNA deaminase inhibitors, primary screen, selectivity assay for APOBEC3G inhibitor project, biochemical, FAM/TAMRA oligo cleavage fluorescence | recombinant A3A, FAM/TAMRA ssDNA deamination fluorescence | 330,000 tested, 0.41% active | DNA dC->dU-editing enzyme APOBEC-3A (Homo sapiens), P31941 | inhibition, % at 20 µM;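 active means at least 40% inhibition at 20 µM here, with at most 30% in a related deaminase screen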;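 further: plate controls were A3A with DMSO for no effect and wells lacking A3A enzyme for full effect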
Wnt act – Wnt/beta-catenin pathway activators, primary screen, cell-based, plate reader, single point. Wnt/beta-catenin reporter cell assay, activator. activation, % at 9.35 µM. 300,000 tested, 1.2% active. AID 743398, 2014; in the data active means activation above about 30%, passing the limit was not always enough;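 further: 0% = neutral control wells and 100% = positive control wells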
PHOSPHO1 inh – PubChem AID 1565. recombinant PHOSPHO1, absorbance phosphatase assay. 290,000 tested, 1.1% active. inhibition, % at 13.3 µM. Phosphoethanolamine/phosphocholine phosphatase (Homo sapiens), Q8TCT1; in the data active means inhibition above about 60%
A3G deaminase – APOBEC3G DNA deaminase inhibitors, primary screen, biochemical, fluorescence, single-stranded DNA substrate, uHTS | DNA dC->dU-editing enzyme APOBEC-3G (Homo sapiens), Q9HC16 | recombinant A3G, ssDNA deamination FAM/TAMRA fluorescence | inhibition, % at 20 µM | 330,000 tested, 0.28% active;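 active means inhibition of at least 40% at 20 µM, with no more than 30% in the related APOBEC3A deaminase screen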;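 further: plate controls were DMSO wells with A3G for no effect and wells lacking A3G enzyme for full effect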
Target sequence (Q9HC16 whole entry, looked up): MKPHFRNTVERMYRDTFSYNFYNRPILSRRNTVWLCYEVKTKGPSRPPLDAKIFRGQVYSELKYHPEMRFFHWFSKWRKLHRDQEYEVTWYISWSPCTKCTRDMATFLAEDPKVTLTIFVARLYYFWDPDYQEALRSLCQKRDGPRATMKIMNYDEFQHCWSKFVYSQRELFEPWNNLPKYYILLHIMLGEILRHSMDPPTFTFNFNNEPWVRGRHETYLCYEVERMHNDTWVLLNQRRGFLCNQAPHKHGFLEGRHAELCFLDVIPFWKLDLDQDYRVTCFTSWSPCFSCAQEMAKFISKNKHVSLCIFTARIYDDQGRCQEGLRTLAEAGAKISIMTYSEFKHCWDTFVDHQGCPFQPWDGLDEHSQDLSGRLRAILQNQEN
esBAF inh – Bmi1 luciferase reporter increase in mESCs, primary screen, esBAF inhibitor project, mouse ES cells, Bmi1 luciferase knock-in, single point | 24 h; 100% = twice the neutral-well signal | reporter increase, % at 12.5 µM | 350,000 tested, 2% active | AID 602393, 2012; in the data active means activation above about 40%;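 further: 0% = median of the plate's neutral control wells and 100% = double that signal; a rise in the Bmi1 reporter signal indicates esBAF inhibition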
MITF act – activators of MITF-driven TRPM1 promoter reporter, primary screen, cell-based, SK-MEL-5, luciferase, single point; 300,000 tested, 0.75% active; activation, % at 12.5 µM; SK-MEL-5 TRPM1-promoter luciferase, 24 h; % of positive control, neutral wells = 0; AID 588334, 2011;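 active means mean activation of at least 80% with every replicate also reaching 80%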;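 further: 0% = neutral control wells and 100% = parthenolide positive control wells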
APOBEC3A confirm – APOBEC3A deaminase inhibitors, retest, confirmation, selectivity assay for APOBEC3G inhibitor project, biochemical, single concentration, fluorescence readout; shares compounds with APOBEC3A inh; recombinant A3A, ssDNA deaminase UDG fluorescence assay; inhibition, % at 20 µM; 1,400 tested, 63% active;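 active means inhibition reaching a set limit, 80% of the first screen's cutoff, at 20 µM in any replicate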;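 further: plate controls were DMSO wells with A3A for no effect and wells lacking A3A enzyme for full effect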
UDG A3A counter – E. coli UDG inhibitors, confirmation, counter-screen for APOBEC3A inhibitor project, biochemical, single concentration, fluorescence, FAM/TAMRA oligo | shares compounds with APOBEC3A inh | UDG counterscreen, FAM/TAMRA uracil oligo fluorescence | inhibition, % at 20 µM | 1,000 tested, under 10 active | AID 504714, 2011; call rule not given here
The depositor's hits bear a star; x = no result shown.

SMILES	APOBEC3A inh	Wnt act	PHOSPHO1 inh	A3G deaminase	esBAF inh	MITF act	APOBEC3A confirm	UDG A3A counter
COc1ccc(S(=O)(=O)Nc2ccc3c(c2)C(=O)N([C@@H](C)CO)C[C@@H](C)[C@H](CN(C)CC2CCCCC2)O3)cc1	x	x	x	x	1	x	x	x
COc1ccccc1S(=O)(=O)N(C)C[C@H]1OCc2ccccc2-c2ccccc2C(=O)N([C@H](C)CO)C[C@H]1C	x	x	x	x	3	x	x	x
O=C1CC(c2ccco2)CC(O)=C1C=Nc1cc(Cl)ccc1O (stereo not drawn)	55*	-23	-8	29	11	-3	54*	x
O=C(Nc1ccccc1F)c1ccc(CSc2ncccn2)cc1	70*	11	18	12	62*	76	55*	-3
CCN1C(=NCC2CC2)N[C@@H](c2ccccc2)C(C(=O)OC)=C1C	46*	-3	x	12	1	-5	80*	4
C[C@@H]1CN([C@H](C)CO)C(=O)Cc2cc(NS(=O)(=O)c3ccc(F)cc3)ccc2O[C@@H]1CN(C)S(=O)(=O)c1ccccc1	x	x	x	x	-3	x	x	x
CCCN(CC(=O)Nc1cc(Cl)ccc1Cl)C(=O)/C=C/c1ccco1	77*	x	-6	-3	x	3	1	-2
O=C(c1ccc(S(=O)(=O)N2CCCCC2)cc1)N1CCN=C1SCc1cccnc1	50*	-5	5	-1	-24	0	7	5
COc1cc(/C=N\NC(C)=O)ccc1OC/C=C/c1ccccc1	1	-6	21	-9	4	-9	x	x
CCC(=O)Nc1ccc2c(c1)C(=O)N(C)C[C@H](OC)[C@@H](C)CN(C(=O)Cc1cccnc1)[C@@H](C)CO2	x	x	x	x	-1	x	x	x
CCc1noc(C)c1C(=O)Nc1cc(S(=O)(=O)N2CCOCC2)ccc1N1CCN(CC)CC1	48*	0	x	16	0	-6	60*	0
N#C/C(=C\c1cccs1)c1nc2ccccc2[nH]1	x	x	0	x	x	15	x	x
CC(C[N+](C)(C)C)OC(=O)C1(c2ccccc2)CCCC1 (stereo not drawn)	44*	-2	-25	14	x	5	66*	-3
CCN1CCN(c2ccc(S(=O)(=O)N3CCOCC3)cc2NC(=O)/C=C/c2ccc([N+](=O)[O-])cc2)CC1	43*	-1	x	1	x	-64	48*	-4
CSc1nc2ccc(NC(=O)c3ccc(=O)n(C)n3)cc2s1	2	13	51	-5	x	4	x	x
CCC(=O)Nc1ccc(-c2cc3ccccc3oc2=O)cc1	-1	x	41	-3	x	43	x	x
Cc1cc(N/N=C/c2ccc(O)cc2)nc(NS(=O)(=O)c2ccccc2)n1	49*	x	6	16	-37	5	39*	-3
c1ccc(-c2csc(-c3cccnc3)n2)cc1	3	-1	20	-3	x	31	x	x
Oc1cccc(O)c1O	42*	x	x	4	x	x	44*	x
CO[C@@H]1CN(C)C(=O)c2cc(NC(=O)C3CCCC3)ccc2OC[C@H](C)NC[C@H]1C	x	x	x	x	-2	x	x	x
